# From the supplement of paper PMC10338343
# ± gives the standard deviation.
# System: MILI (PIWIL2) piRISC loaded with piRNA #1 (26 nt)
# Experiment: pre-steady-state target cleavage rate (min^-1); guide: piRNA #1 5'p-UGAGGUAGUAGGUUGUAUAGUAUCCA; MIWI and MILI are mouse PIWI proteins and EfPiwi is from a freshwater sponge; tags in brackets are library labels; higher = faster piRNA-guided slicing of the target
# Settings: auxiliary factor: 500 nM mouse GTSF1
# Outline: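 A transcribed, DNA-blocked target RNA library […] was incubated at 33 °C for 0–8 or 0–960 min with 1 nM active affinity-purified piRISC carrying one synthetic guide, in HEPES–potassium acetate buffer with or without 500 nM GTSF1 partner protein. Uncleaved targets were then sequenced and normalised to depth and to weakly complementary targets. Data from three trials were pooled, with k3 capped at 0.0001 min^-1, and a burst-and-steady-state fit yielded the pre-steady-state cleavage rate.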
# 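Also: 1 nM active piRISC with 0.1 nM target library at 33 °C single turnover.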
row,Sequence,pre-steady-state target cleavage rate
1,GGAGACCUAUGAUAUGAACGCUACUACCUCA,< 0.0001
2,GGAGACCUAUGAAUACAACCUACUACCAUCA,0.00646 ± 0.0026
3,GGAGACCUAUGAUAACAAGCUACUACCUGA,0.00722 ± 0.0035
4,GGAGACCUAUGAAUACAACCUACUACCUCA [g2:g18:cont:t1A],0.00878 ± 0.0033
5,GGAGACCUAUGAUAUCAACCUACUAACCUCA,0.00255 ± 0.0025
6,GGAGACCUAUGAUAUGUACCAACUAGCUCA,< 0.0001
7,GGAGACCUAACUAUAGUUCCUACUACCUCA,0.0706 ± 0.013
8,GGAGACCUAUGAUAUGUAACCUACUACCUCA,0.017 ± 0.0038
9,GGAGACCUAUGAUAUGUUCCUUCUACCACA,< 0.0001
10,GGAGUGGAUACUUUACAACCAACUACCUCA,0.00276 ± 0.0018
11,GGAGACCUAUCUAUACAACCUACUACAUCA,0.051 ± 0.0067
12,GGAGACCUUACUAUACAACCUACUAUCCUCA,0.194 ± 0.022
13,GGAGACCUAUGAUAUGUACCUACUACCCCA,< 0.0001
14,GGAGUGGAUACUAUUGAACCUACUACCUCA,0.0784 ± 0.0078
15,GGAGACCUAUGUUUACAACCUACUACCACA,0.0147 ± 0.0041
16,GGAGACCUAUGUAUACAACCUACUAUCCUCA,0.0887 ± 0.011
17,GGAGACCUAUGAUAACAACCUACUAUCCUCA,0.00426 ± 0.003
18,GGAGACCAUACUAUUCUACCUACUACCUCA,0.178 ± 0.017
19,GGAGACCUAUGAUAUGUUGGUACUACGAGA,< 0.0001
20,GGAGACCUAUGUAUACAACCUACAACGUCA,0.00278 ± 0.0027

row,Sequence,pre-steady-state target cleavage rate
1,GGAGACCUAACUAAACAACCUACAACCUCA,0.131 ± 0.029
2,GGAGACCUUACUAUACAACGUUCUACCUCA,0.00546 ± 0.0015
3,GGAGACCUUACUAACAACCUACUACCUCA,0.0824 ± 0.016
4,GGAGACCUAUCUAUACAACCUACUACCUGCA,0.103 ± 0.014
5,GGAGACCUAUGUAUACAACCUACUACCUA,0.044 ± 0.0064
6,GGAGACCUAACUAUACUAGCUACUACCUCA,0.12 ± 0.015
7,GGAGACCUUCUAUACAACCUACUACCUCA,0.0879 ± 0.016
8,GGAGAGGAUUCUAUACAACCUACUACCUGA,0.0768 ± 0.011
9,GGAGACCUAUGAUUACAACGUACUACCUCA,0.00443 ± 0.0016
10,GGAGACCUAACUUUACAACGUACUACCUCA,0.00988 ± 0.0052
11,GGAGACCUAUGAUAUGAACCUACUAUCUCA,< 0.0001
12,GGAGUCGAUACUAUACUACCUACUACCUCA,0.19 ± 0.012
13,GGAGAGGAUACUAUGCAACCUACUACCUCA,0.214 ± 0.011
14,GGAGACCUAUCUAUAGCAACCUACUACCUCA,0.0831 ± 0.016
15,GGAGACCUAUGUAAACAAGCUACUACCUCA,0.0459 ± 0.0073
16,GGAGACCUAUCUAAACAACCUAGUACCUCA,0.0109 ± 0.0036
17,GGAGUGGAUACUUUUCAACCUACUACCUCA,0.156 ± 0.0072
18,GGAGACCUAUGUAUGACAACCUACUACCUCA,0.0123 ± 0.0037
19,GGAGACCUAUCAAUACAACCUACUUCCUCA,0.0355 ± 0.0087
20,GGAGACCUAUGAUUACAAGCUACUACCUGA,0.0183 ± 0.0056
